Bioassay records deposited in PubChem by National Center for Advancing Translational Sciences (NCATS).
TDP1 cell CPT: qHTS for Inhibitors of human tyrosyl-DNA phosphodiesterase 1 (TDP1): qHTS in cells in presence of CPT; chicken DT40 Tdp1-/-;hTDP1 cells + 20 nM CPT, ATP luminescence, 48 h; Potency, µM (highest dose often 46.2 µM), usual class: inhibitors; 420,000 tested, 12% active; also: nearly all actives have a fitted effect of over 55% in size
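Chicken DT40 Tdp1-/- cells complemented with human TDP1, 400 cells/well, exposed to compounds plus 20 nM camptothecin for at least 48 h at 37 C; viability read as ATP content by CellTiter-Glo luminescence.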
HT1080-NT tox: qHTS for induction of synthetic lethality in tumor cells producing 2HG: qHTS for the HT-1080-NT fibrosarcoma cell line; HT-1080-NT fibrosarcoma viability, CellTiter-Glo ATP luminescence, 48 h; Potency, µM (top dose mostly 46.1 µM), actives largely listed as cytotoxic; 360,000 tested, 1.6% active; AID 686970, 2013;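 also: NT is the 2HG producing partner of a matched IDH1 knockdown line; nearly all actives have a fitted effect of over 55% in size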
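Read-out is CellTiter-Glo luminescence after 10 minutes at room temperature, following 48 hours' compound treatment of HT-1080-NT cells (750 cells/well, RPMI, 5% FBS, 37 degrees C).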
HT1080 IDH1KD tx: qHTS for induction of synthetic lethality in tumor cells producing 2HG: qHTS for the HT-1080-IDH1KD cell line; Potency, µM (doses to about 46.1 µM), most hits filed as cytotoxic; HT-1080 IDH1 knockdown viability, ATP luminescence, 48 h; 360,000 tested, 2% active
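Knockdown cells (IDH1KD HT-1080) received compounds 2 h after plating at 750 cells/well and were kept 48 h at 37 °C in 5% FBS RPMI. A CellTiter-Glo luminescence read gave % activity for curve fitting.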
TDP1 cell noCPT: qHTS for Inhibitors of human tyrosyl-DNA phosphodiesterase 1 (TDP1): qHTS in cells in absence of CPT. AID 686978, 2013. DT40 Tdp1-/- hTDP1 cells, no CPT, ATP luminescence, 48 h. 420,000 tested, 15% active. Potency, µM (highest dose often 46.2 µM), usual class: inhibitors; also: nearly all actives have a fitted effect of over 55% in size
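A cellular qHTS used chicken DT40 cells lacking endogenous Tdp1 but carrying stably transfected human TDP1. Compounds were applied without camptothecin, and cell growth kinetics were judged by ATP-dependent luminescence after ≥48 hr.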
IL1B secr inh: qHTS for Inhibitors of Inflammasome Signaling: IL-1-beta AlphaLISA Primary Screen. THP-1 LPS/ATP IL-1B secretion, AlphaLISA, 16 h; stronger effect = lower value. activity change, % at 57.5 µM. 360,000 tested, 4.7% active. AID 743279, 2014; in the data active = activity change below about -50%; inconclusive = mostly about -30% to -49%
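THP-1 cells pretreated 1 hr with compounds (up to 57.5 uM final), then stimulated with LPS (250 ng/mL final) plus ATP (1.25 mM final); secreted IL-1B measured by AlphaLISA after 16 hr, decreased signal indicating inhibition.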
Each line names hits and unclear results; the compound was inactive in the other large screens. The list is not random: actives were taken first. Their share in the collection is about 19%. Unless noted, calls follow the shape of the dose curve; as a rule, active = well fitted curve in the direction sought with a large enough effect; inconclusive = small, poorly fitted or top-dose-only effect, or another doubt; inactive = no such curve, though single readings can be large; an effect the other way counts as inactive or inconclusive.

O=c1[nH]c(Cc2ccc(F)cc2)nc2scc(-c3ccc(F)cc3)c12	TDP1 cell CPT 13µM, TDP1 cell noCPT 26µM
COc1ccc2c(c1)c(=O)c(C(=O)c1ccccc1)cn2Cc1ccccc1	none
Nc1cc(C(F)(F)F)ccc1Nc1ccccc1	TDP1 cell noCPT inconclusive
Cc1ccc(N(CC(O)COCc2ccco2)S(=O)(=O)c2ccc(C)cc2)cc1 (stereo not drawn)	TDP1 cell CPT inconclusive, HT1080 IDH1KD tx inconclusive, TDP1 cell noCPT inconclusive
CCOC1=C2[C@H](c3ccccc3)N(S(=O)(=O)c3ccc(C)cc3)C(C(C)(C)C)[C@H]2C(C#N)(C#N)C(C#N)(C#N)C1 (stereo partly drawn)	TDP1 cell CPT 2.1µM, HT1080-NT tox inconclusive, HT1080 IDH1KD tx inconclusive, TDP1 cell noCPT 2.1µM, IL1B secr inh -64
CC(=O)N(Cc1cc2ccccc2[nH]c1=O)c1ccc(C)cc1	TDP1 cell CPT inconclusive, TDP1 cell noCPT inconclusive
CCOC(=O)c1ccc(NC(=S)Nc2ccc3[nH]c(=O)[nH]c3c2)cc1	HT1080 IDH1KD tx inconclusive
Cc1ccc(C(=O)NN2CCOCC2)cc1[N+](=O)[O-]	none
O=C(Nc1ccc(Cl)cc1C(=O)NCc1cccnc1)c1ccc(Cl)cc1Cl	TDP1 cell CPT inconclusive, HT1080-NT tox inconclusive, HT1080 IDH1KD tx inconclusive, TDP1 cell noCPT 18µM
Cc1c(CCOC(=O)c2cc([N+](=O)[O-])cc([N+](=O)[O-])c2)sc[n+]1CCCCS(=O)(=O)[O-]	none
COc1ccccc1NC(=O)C1CCN(c2ncnc3c2nc2n3CCCCC2)CC1	TDP1 cell CPT 23µM, TDP1 cell noCPT 18µM, IL1B secr inh inconclusive
CCOc1ccc(CC(=O)Nc2ccc(S(=O)(=O)N3CCCC3)cc2)cc1	TDP1 cell CPT inconclusive, TDP1 cell noCPT 14.6µM
O=C(COC(=O)C1CCCCC1)Nc1cc([N+](=O)[O-])ccc1F	TDP1 cell CPT inconclusive
c1ccc(-c2nc(N3CCCC3)nc3ccccc23)cc1	TDP1 cell noCPT inconclusive
CCN1CCN(c2cc(C)c3cc(NC(=O)/C=C/c4ccc(OCCC(C)C)cc4)ccc3n2)CC1	TDP1 cell CPT 4.6µM, TDP1 cell noCPT 4.1µM (no result: HT1080-NT tox, HT1080 IDH1KD tx, IL1B secr inh)
CCCCOc1ccc(C2C(C(=O)c3ccc(C)o3)=C(O)C(=O)N2CC2CCCO2)cc1 (stereo not drawn)	TDP1 cell CPT inconclusive, TDP1 cell noCPT 23.1µM
Cc1cnc(C(=O)OCC(=O)Nc2ncc(Cl)cc2Cl)cn1	none
Cc1ccc(C(C[N+](=O)[O-])c2c(N)n(C)c(=O)n(C)c2=O)cc1 (stereo not drawn)	TDP1 cell CPT 3.7µM, HT1080-NT tox inconclusive, HT1080 IDH1KD tx inconclusive, TDP1 cell noCPT 5.2µM, IL1B secr inh inconclusive
COc1ccc(CN2C(=O)C(O)(CC(=O)c3ccc4c(c3)OCO4)c3ccccc32)cc1OC (stereo not drawn)	TDP1 cell CPT 6.3µM, TDP1 cell noCPT 6.3µM
Cc1ccccc1-c1nc(CS(=O)(=O)CC(=O)NCc2cccc(Cl)c2)c(C)o1	TDP1 cell CPT 16µM, TDP1 cell noCPT inconclusive (no result: HT1080-NT tox, HT1080 IDH1KD tx, IL1B secr inh)
CC(C)C[C@@H](CN1CCC[C@@H]1CN1C(=O)C(=O)NC[C@@H]1Cc1ccccc1)N1C[C@H](Cc2ccccc2)N(CC2CCCCC2)C(=O)C1=O	TDP1 cell CPT inconclusive, TDP1 cell noCPT 16µM, IL1B secr inh inconclusive
COc1cccc(CN(C)CC(=O)Nc2cc3oc4ccccc4c3cc2OC)c1	TDP1 cell CPT 23µM, TDP1 cell noCPT 21µM
CSCCC(NC(=O)COc1ccccc1)C(=O)NCCOc1ccc(C)cc1 (stereo not drawn)	none
CCOC(=O)[C@]12CCC=C1N(Cc1cccc3ccccc13)C(=O)[C@H](CC(=O)NCc1ccccc1)C2	TDP1 cell CPT inconclusive, TDP1 cell noCPT inconclusive
O=C(/C=C/c1ccc(Cl)cc1)Nc1ccc(N2CCCCC2)cc1	none
COC(=O)c1ccc(Nc2nc(C)nc3c2nnn3Cc2ccccc2)cc1	none
COC(=O)C1CSC(c2ccc(Cl)cc2)N1C(=O)c1ccccc1 (stereo not drawn)	TDP1 cell CPT 21µM, TDP1 cell noCPT 18µM
COc1ccc(/C=N/Nc2c(Cl)cc(Cl)cc2Cl)cc1CN1CCOCC1	TDP1 cell CPT 16.4µM, TDP1 cell noCPT 14.6µM
COc1ccc(OC)c(C(c2nnnn2C2CCCC2)N2CCN(c3ccc(F)cc3)CC2)c1 (stereo not drawn)	TDP1 cell CPT inconclusive, TDP1 cell noCPT inconclusive
CCN1C(=O)C(O)(CC(=O)c2ccc3c(c2)OCCO3)c2ccccc21 (stereo not drawn)	none
Cc1oc2c(c(C)cc3oc(=O)c(CC(=O)NCc4ccccc4)c(C)c32)c1C	none (no result: HT1080-NT tox, HT1080 IDH1KD tx, IL1B secr inh)
COc1ccc(OCc2cc(C(=O)NC(C)Cc3cnccn3)no2)c(Cl)c1 (stereo not drawn)	TDP1 cell CPT inconclusive
COc1ccc(NC2c3ncccc3C(=O)N2Cc2ccccc2)c(OC)c1 (stereo not drawn)	none
CCOC(=O)c1c(NC(=O)CCS(=O)(=O)c2ccccc2)sc2c1CCN(C)C2	TDP1 cell CPT 16.4µM, TDP1 cell noCPT 16.4µM
CCN1CCSc2ccc(C(=O)Nc3ccc(NC(C)=O)cc3)cc21	TDP1 cell CPT inconclusive
Cc1ccc(S(=O)(=O)NCCC(=O)Nc2cc(S(=O)(=O)N(C)C)ccc2C)cc1C	TDP1 cell noCPT 16µM
O=c1c(-c2cccc(F)c2)nc2cncnc2n1Cc1ccccc1	TDP1 cell CPT inconclusive, TDP1 cell noCPT 16µM (no result: HT1080-NT tox, HT1080 IDH1KD tx, IL1B secr inh)
NS(=O)(=O)c1ccc(NC(=O)c2ccccc2C(=O)N2CCCCC2)cc1	none
CSc1nnc(-c2cccc(C)c2)n1N	none
O=C(NCc1ccccc1)NC1(C(=O)N2CCOCC2)CCCCC1	IL1B secr inh inconclusive
O=c1c(CCc2ccccc2)nc2cnc(Nc3ccccc3)nc2n1C[C@H]1CCCO1	none (no result: HT1080-NT tox, HT1080 IDH1KD tx, IL1B secr inh)
CCOC(=O)[C@]12Cc3c(cc(OC)c(OC)c3OC)[C@H]1N(Cc1ccccc1)C(=O)c1cc(F)c(F)cc12	TDP1 cell CPT inconclusive, HT1080-NT tox inconclusive, HT1080 IDH1KD tx inconclusive, TDP1 cell noCPT 26µM, IL1B secr inh -68
Cc1cccc(NC(=O)c2cc3c(s2)-c2c(C)cccc2OC3)n1	TDP1 cell CPT inconclusive, TDP1 cell noCPT inconclusive
CCN(CC)C(=O)/C(=C/c1cccc([N+](=O)[O-])c1)NC(=O)c1ccco1	TDP1 cell noCPT inconclusive
CCc1nc2ccc(C(=O)NCCCn3ccnc3)cn2c1N(C)C(=O)C1CCCCC1	none
CCOc1cc(CNn2cn[nH]c2=S)cc(Cl)c1OCc1ccccc1F	TDP1 cell CPT inconclusive, TDP1 cell noCPT 15µM
Cc1ccc(Nc2nnc(-c3ccc(N4CCOCC4)c([N+](=O)[O-])c3)c3ccccc23)cc1	TDP1 cell CPT 12µM, TDP1 cell noCPT 10µM
Cc1cc(NC(=O)CSc2ncc(C(=O)Nc3ccc(F)cc3)c(=O)n2C)no1	none (no result: HT1080-NT tox, HT1080 IDH1KD tx, IL1B secr inh)
